A selection: hits, their analogues and other compounds. The true share with any hit is near 1.3%.
A1 inh = caspase 3/7 activation in MEF A1-2A-BIM cells, primary screen, A1 inhibitor project, cell-based, luminescence, HTS | Caspase-Glo 3/7 luminescence, 3 h; percent of clofoctol response, vehicle zero | caspase activation, % (no concentration beside the values) | hit rate 0.066% among 330,000 | AID 2462, 2010;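 active = over half of replicate activation scores above 10%, or exactly half above 10 with the replicate mean above 10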
NTR1 agonist = agonists of human NTR1, primary screen, imaging, U2OS cells, beta-arrestin-GFP, high content | Neurotensin receptor type 1 (Homo sapiens), P30989 | NTR1-U2OS beta-arrestin-GFP spot imaging, agonist mode | activation, % at 20 µM | hit rate 0.17% among 330,000 | AID 493036, 2011;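 active = activation at or above 40% of the spot to cytoplasm intensity ratio, with at least 20 cells analyzed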;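 note: 0% = DMSO without peptide and 100% = 100 nM NTR1 peptide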
VLA-4 inh = inhibition in human VLA-4 binding assay, primary screen, VLA-4 allosteric modulator project, MLPCN library, flow cytometry, VLA-4 expressing cells | ligand binding flow cytometry | Integrin alpha-4 (Homo sapiens), P13612 | inhibition, % (about 7 µM as worked out from the volumes in the protocol) | hit rate 0.2% among 330,000 | AID 2557, 2010; in the data active = inhibition above about 50%
Beta2AR agonist = beta2AR agonists driving receptor internalization, primary screen, cell-based, FAP fluorogen, flow cytometry. Beta-2 adrenergic receptor (Homo sapiens), P07550. Am2.2-beta2AR cells. response, % (test concentration not listed). hit rate 0.43% among 340,000. AID 504454, 2011;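 active = response above a set limit, near 3 SD of response in nonfluorescent compounds, cut at about 42% in these data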
Target sequence (P07550 whole entry, looked up): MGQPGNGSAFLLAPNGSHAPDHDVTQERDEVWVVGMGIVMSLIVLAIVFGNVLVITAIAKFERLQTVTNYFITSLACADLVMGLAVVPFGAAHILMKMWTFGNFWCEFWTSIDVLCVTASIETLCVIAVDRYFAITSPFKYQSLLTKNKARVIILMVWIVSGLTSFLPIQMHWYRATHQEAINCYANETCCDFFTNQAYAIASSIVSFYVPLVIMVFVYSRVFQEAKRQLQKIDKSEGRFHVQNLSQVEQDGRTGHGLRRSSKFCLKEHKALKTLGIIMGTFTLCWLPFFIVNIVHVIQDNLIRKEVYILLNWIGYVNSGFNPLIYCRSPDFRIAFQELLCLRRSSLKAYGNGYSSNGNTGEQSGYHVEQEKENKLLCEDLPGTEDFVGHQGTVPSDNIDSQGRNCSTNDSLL
GRK2 aptamer HTS = compounds blocking aptamer binding on GRK2 – biochemical, human GRK2, bead flow cytometry, HTS, primary screen; Beta-adrenergic receptor kinase 1 (Homo sapiens), P25098; FAM-aptamer displacement from GRK2; inhibition of aptamer binding, % at 10 µM; hit rate 0.59% among 330,000;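 active = inhibition of aptamer binding above 40%, roughly 3 SD of noise, on plates passing a quality check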;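 note: median bead fluorescence of bound FAM aptamer so fluorescent compounds give negative values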
NTR1 ag confirm = NTR1 agonists, single-dose retest, confirmation, imaging, U2OS cells, beta-arrestin-GFP, single concentration | hit rate 38% among 480 | NTR1-U2OS beta-arrestin-GFP translocation imaging | shares compounds with NTR1 agonist | activation, % at 20 µM;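 active = mean activation at 20 µM of at least 40%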;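 note: 0% = DMSO without peptide and 100% = 100 nM NTR1 peptide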
* hit, by the source's call; ? = inconclusive; . = not tested or not shown.

SMILES	A1 inh	NTR1 agonist	VLA-4 inh	Beta2AR agonist	GRK2 aptamer HTS	NTR1 ag confirm
O=C(Nc1ccc(N2CCN(C(=O)c3ccco3)CC2)c(Cl)c1)c1cc2ccccc2o1	0	42*	-6	27	0	63*
Cc1cc(Oc2ccccc2)nc(SCC(=O)Nc2ccc(Cl)c(Cl)c2)n1	0	12	-1	1	2	.
CSc1ncccc1C(=O)OCc1c(F)cccc1Cl	-2	5	-5	-4	2	.
O=C(NC(=S)Nc1cccc(Cl)c1N1CCOCC1)c1cccs1	-1	43*	12	7	0	15
Oc1cccc(C=NN=C2c3ccccc3-c3ccccc32)c1	.	.	.	1	.	.
O=C(OCC#CCSc1nnc(-c2cccc3ccccc23)o1)c1cnc[nH]1	1	-1	3	-2	0	.
c1ccc(C(c2ccccc2)N2CCN(c3nc4ccccc4n4cnnc34)CC2)cc1	0	42*	-16	.	4	50*
CCOc1ccc2[nH]c3c(N4CCc5ccccc5C4)ncnc3c2c1	1	50*	22	28	1	0
O=C1NC[C@@H](Cc2cccc3ccccc23)N(CCCCC2CCCCC2)C1=O	0	41*	5	7	1	-2
COc1ccccc1-c1cn[nH]c1-c1ccc(OCc2ccccc2)cc1O	3	57*	-2	5	3	1
O=C(CN(C(=O)c1ccc(Cl)cc1)N1C(=O)C2CCCCC2C1=O)c1ccc(Cl)cc1 (stereo unspecified)	?	52*	6	1	0	47*
COc1cc(C(=O)N/N=C/c2ccc(OC(=O)c3cccc(C)c3)cc2)ccc1O	0	52*	-10	5	3	15
CC(C(=O)Nc1ccccn1)(c1ccccc1)c1ccccc1	0	-1	-1	1	0	.
COC(=O)C1=C(C)N(Cc2ccccc2)C(=NCc2ccccc2)N[C@H]1c1cccc(C(F)(F)F)c1	0	44*	28	28	0	75*
CCN(CC(=O)Nc1c(F)cccc1F)C(=O)/C=C/c1ccc(OCC#N)c(OC)c1	0	0	-6	-14	1	.
CC(C)C[C@H](NC(=O)c1[nH]cnc1C(=O)N[C@@H](C)c1ccccc1)C(=O)OCc1ccccc1	2	42*	-25	11	2	63*
CCCCNc1c(-c2cccc(-c3ccc(OC)cc3)c2)nc2cc(C)ccn12	-1	33	12	25	0	.
CCSc1nc(-c2ccc(OC)cc2)cc(-c2ccccc2)c1C#N	0	7	6	-17	1	.
CS(=O)(=O)N1CCN(c2ccccc2NC(=O)CSc2ccc(Cl)cc2)CC1	0	7	6	0	0	.
N#C/C(=C\c1cn[nH]c1-c1ccc(Cl)cc1)C(=O)NC1CC1	0	-1	-11	-26	3	.
Cc1ccc(NC(=O)COC(=O)c2ccc(-n3nc(C)cc3C)cc2)c(F)c1	-1	1	2	-11	0	.
O=C(C[n+]1cccc(/C=N/O)c1)N(Cc1ccccc1)Cc1ccccc1	0	1	-16	-3	0	.
CSc1nnc(C2CCN(CC(=O)Nc3ccccc3N3CCOCC3)CC2)n1C(C)C	0	0	4	0	4	.
COc1ccc(Cl)cc1Nc1nc2ccc(C)cc2n2cnnc12	0	46*	5	0	0	31
CCOc1cccc(/C=C/c2ccc3cccc(O)c3n2)c1OC	-2	79*	-6	9	2	6
SMILES	A1 inh	NTR1 agonist	VLA-4 inh	Beta2AR agonist	GRK2 aptamer HTS	NTR1 ag confirm
Cc1ccccc1C(=O)N1CCc2cc(-c3csc(NC(=O)CN4CCCC4)n3)ccc21	0	54*	2	10	0	4
CCOC(=O)c1cc(-c2ccc(/C=C3/C(=O)N(c4ccc(C(=O)O)cc4)N=C3C)o2)ccc1Cl	0	56*	17	32	4	47*
COc1ccc(-c2cc3nc4ccccc4n3c(N)c2C#N)cc1	0	-1	2	31	0	.
CC1CN=C(N(C(=O)Nc2ccccc2)C(C)c2ccccc2)S1 (stereo unspecified)	-2	1	-4	-1	1	.
O=C(Cc1cccs1)Nc1nc(-c2ccc(F)c(F)c2)cs1	-1	52*	9	10	0	-2
COc1ccc(CCNc2ccc(C(CC(N)=O)NC(=O)Cc3cccc4ccccc34)cc2[N+](=O)[O-])cc1 (stereo unspecified)	0	48*	9	7	0	10
Cc1cccc(NC(=O)c2nc[nH]c2C(=O)N[C@H](C)c2ccccc2)c1	-1	48*	19	4	0	13
COC(=O)c1ccccc1S(=O)(=O)N(Cc1ccco1)Cc1cc2cc(OC)ccc2[nH]c1=O	1	1	-6	6	3	.
COCCCN(C(=S)Nc1c(C)cc(C)cc1C)C(C)c1ccccn1 (stereo unspecified)	-1	1	0	-7	0	.
Cc1cccc(CCNS(=O)(=O)c2ccc3c(c2)NC(=O)CS3)c1	-2	4	9	1	0	.
CC(C)(C)OC(=O)COc1cc(OCC(=O)OC(C)(C)C)c2c(=O)cc(-c3ccccc3)oc2c1	1	53*	-13	-5	0	16
Cc1ccc(C(=O)O)cc1NS(=O)(=O)c1ccc2c(c1)oc(=O)n2C	1	-2	-3	-61	0	.
N=c1c(C(=O)NCCc2ccccc2)cc2c(=O)n3ccccc3nc2n1Cc1ccco1	3	43*	42	-6	4	6
COc1ccc(-c2nc(C#N)c(NCCc3ccccc3)o2)cc1	0	3	14	6	0	.
COc1cccc(-c2nc(NC(C)C)c3ccccc3n2)c1O	0	64*	6	2	0	-3
COc1ccc(/C=C2/SC(=S)N(Cc3ccccc3)C2=O)cc1O	0	44*	-39	6	12	5
